Several values for one entry are separate records, joined by “and”; a condition that tells them apart may be missing. Equal entries are not always repeated. About 2,300 (0.68%) of roughly 340,000 compounds were called active. The entries come from a sample that favours actives as a whole. Unmarked numbers belong to inactive results. Cut-off read from the data, not from the text of the source: active = growth rescue above about 28% (passing the limit was not always enough); inconclusive = no clear call, values can overlap the other calls.

The experiment is described as follows: rescue of yeast from PfHsp40 toxicity, primary screen, S. cerevisiae, ATP luminescence (AID 504582).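 Note: yeast W303a lacking pdr1 and pdr3 grown in galactose medium; growth measured after three days at 30 °C.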 The settings on record: S. cerevisiae expressing PfHsp40, growth rescue, at 12.5 µM, stronger effect = higher value.
As for `Cc1ccc(C(=O)N2CC(=O)Nc3ccc(F)cc3C2c2ccc(F)cc2)cc1` (stereo unspecified), the growth rescue is 1.27%. Consider `O=c1oc2ccccc2cc1-c1cn(-c2ccccc2)c(=S)[nH]1`, for which the growth rescue is 2.32%. With `CCOC(=O)CCNC(=O)N1CCCC(C(=O)c2ccccc2SC)C1` (stereo unspecified) the figure was -0.934%; with `O=C(CNC(=O)c1ccc(-c2ccccc2)cc1)OCc1ccc(Cl)cc1`, -0.241%. With `O=C1C2N=NN(CC(=O)N3N=C(c4cccc5ccccc45)CC3c3ccccc3)C2C(=O)N1c1ccccc1` (stereo unspecified), the growth rescue was -1.21%. With `CCN(C(=O)CSc1nnnn1-c1ccc(OC)cc1)C1CCS(=O)(=O)C1` (stereo unspecified) the figure was -0.617%; with `O=[N+]([O-])/C=C1\CCCCCN1`, 0.302%. The same measure for `O=C(NC(=S)Nc1cccc(-c2ccc(CO)o2)c1)c1cccs1`: 5.49%. Consider `CC1=CC(C)(C)N(C(=O)CSc2nnc(-c3ccccc3)o2)c2ccc(C)cc21`, for which the growth rescue was 81.1% (active). Turning to `Cc1cccc(NC(=O)c2cccc(C(=O)Nc3cccc(C)c3C)n2)c1C`, the growth rescue was -0.654%. With `Cc1cccc(NC(=O)Nc2cccc(Oc3c(F)c(F)c(F)c(F)c3F)c2)c1` the figure was -0.315%; with `Nc1[nH]c(=S)nc2nc(-c3ccccc3)c(-c3ccccc3)nc12`, 38.7% (active); with `CC12CCC(=O)N1C(C(=O)NCCN1C(=O)S/C(=C\c3ccccc3F)C1=O)CS2` (stereo unspecified), -1.34%. As to `Cc1ccccc1Nc1nnc(SCC(=O)c2cc3ccccc3o2)s1`, the growth rescue is 0.609%. The same measure for `O=c1ccc2cc(S(=O)(=O)NCCCc3ccccc3)ccc2[nH]1`: 30.5% (active); for `Cc1ccc(S(=O)(=O)N2CCOCC2)cc1NC(=O)COC(=O)c1cnccn1`: 0.734%. Consider `O=C(N/N=C\c1ccc(Br)cc1)c1ccc(Cn2cccn2)o1`, for which the growth rescue is 0.111%.

As for `CSCc1cc(N2CCOCC2)nc(SCc2ccc(Cl)cc2Cl)n1`, the growth rescue is 21.9%. Turning to `CSCc1cc(N(C)C)nc(SCc2ccc(Cl)cc2Cl)n1`, the growth rescue is 119% (active).

For `Cc1cccc(CCNS(=O)(=O)c2ccc(S(=O)(=O)NC3CCCC3)cc2)c1`, the growth rescue is 0.473%.

As to `Cc1cc(NC(=O)CSCc2nc(-c3cccc(Cl)c3)oc2C)no1`, the growth rescue is -0.561%. As for `CN(C)CC(O)COc1ccc(C(C)(C)c2ccc(OCC(O)CN(C)C)cc2)cc1` (stereo unspecified), the growth rescue was 26.9% (active). Consider `COc1ccc2c(c1)c1ncn(Cc3ccccn3)c(=O)c1n2C`, for which the growth rescue is -0.652%. As for `COc1ccc(C(=O)N(C)CC(O)c2ccccc2)cc1OC1CCN(C(C)=O)CC1` (stereo unspecified), the growth rescue is 2.54%. Regarding `Cc1onc(-c2ccccc2)c1C(=O)Nc1ccccc1C#N`, the growth rescue was -0.716% and 0.99%. `O=S(=O)(NC1CC2CCC1C2)c1ccc(Cl)cc1` (stereo unspecified): the growth rescue was 74.5% (active).
